Measurements as given in article PMC7862700, “An all-to-all approach to the identification of sequence-specific readers for epigenetic DNA modifications on cytosine”.

Key:
Test in all cases: DAPPL (digital affinity profiling via proximity ligation, sequencing); 10 mM Tris-HCl pH 7.5, 50 mM NaCl, 1 mM DTT, 4% glycerol, room temperature, 30 min; GST-TFs on glutathione beads, 16-mer random dsDNA library, 0.1% formaldehyde crosslink after washing; high values mean tight binding
FLI1 = molecular target: T1, FLI1 (Homo sapiens, UniProt Q01543 1-452); conditions: protein: recombinant; tags: N-terminal GST; dsDNA, one strand shown
T1 sequence: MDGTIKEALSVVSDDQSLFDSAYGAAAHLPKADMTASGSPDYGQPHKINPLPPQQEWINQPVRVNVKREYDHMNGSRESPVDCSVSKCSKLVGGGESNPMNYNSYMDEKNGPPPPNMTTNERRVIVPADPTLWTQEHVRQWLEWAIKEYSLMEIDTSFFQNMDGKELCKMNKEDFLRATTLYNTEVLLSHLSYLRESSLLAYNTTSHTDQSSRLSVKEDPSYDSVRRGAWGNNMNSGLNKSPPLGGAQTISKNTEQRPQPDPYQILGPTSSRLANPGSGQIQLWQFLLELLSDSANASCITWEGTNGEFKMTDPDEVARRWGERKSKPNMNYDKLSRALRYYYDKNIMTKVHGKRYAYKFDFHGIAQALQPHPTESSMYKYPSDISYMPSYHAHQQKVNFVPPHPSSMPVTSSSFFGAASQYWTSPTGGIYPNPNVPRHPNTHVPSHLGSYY
Procedure, shortened: (§1)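 Binding signal is given per hexamer as its read frequency for a factor divided by its frequency in the tag-only sample. GST-fused human transcription factors were expressed in yeast, captured on glutathione beads, barcoded with DNA and pooled with that sample, then incubated with 200 nmole of a 16-mer random double-stranded DNA library in Tris/NaCl/DTT/glycerol buffer for 30 min at room temperature. The pools were then washed, crosslinked, proximity-ligated, amplified by PCR and sequenced on an Illumina NextSeq500.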

ELK1 = molecular target: T2, ELK1 (Homo sapiens, UniProt P19419 1-428); conditions: protein: recombinant; tags: N-terminal GST; dsDNA, one strand shown
T2 sequence: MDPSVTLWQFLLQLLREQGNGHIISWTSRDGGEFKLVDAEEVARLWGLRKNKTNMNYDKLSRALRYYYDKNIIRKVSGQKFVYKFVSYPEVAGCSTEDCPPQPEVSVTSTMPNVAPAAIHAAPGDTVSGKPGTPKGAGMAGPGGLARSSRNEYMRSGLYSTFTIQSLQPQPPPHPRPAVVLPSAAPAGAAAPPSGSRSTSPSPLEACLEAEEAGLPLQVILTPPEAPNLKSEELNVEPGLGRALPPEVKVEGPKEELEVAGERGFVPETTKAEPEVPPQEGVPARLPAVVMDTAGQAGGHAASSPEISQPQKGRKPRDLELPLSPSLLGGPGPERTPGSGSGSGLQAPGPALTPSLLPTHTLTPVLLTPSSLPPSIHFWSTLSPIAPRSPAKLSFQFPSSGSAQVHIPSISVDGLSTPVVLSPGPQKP
Procedure, shortened: as §1

GABPA = molecular target: T3, GABPA (Homo sapiens, UniProt Q06546 1-454); conditions: protein: recombinant; tags: N-terminal GST; dsDNA, one strand shown
T3 sequence: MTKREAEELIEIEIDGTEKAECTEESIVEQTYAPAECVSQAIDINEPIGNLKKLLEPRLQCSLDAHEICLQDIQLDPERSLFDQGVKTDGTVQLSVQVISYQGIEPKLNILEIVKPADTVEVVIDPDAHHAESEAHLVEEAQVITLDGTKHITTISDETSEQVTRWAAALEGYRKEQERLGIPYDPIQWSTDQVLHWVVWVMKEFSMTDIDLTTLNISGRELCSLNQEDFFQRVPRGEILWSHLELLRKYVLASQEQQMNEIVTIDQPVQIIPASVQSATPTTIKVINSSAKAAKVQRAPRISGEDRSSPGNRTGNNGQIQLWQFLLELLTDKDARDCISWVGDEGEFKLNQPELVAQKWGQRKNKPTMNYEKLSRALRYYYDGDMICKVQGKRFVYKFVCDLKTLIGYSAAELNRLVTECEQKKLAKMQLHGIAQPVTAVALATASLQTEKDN
Procedure, shortened: as §1

ERG = molecular target: T4, ERG (Homo sapiens, UniProt P11308 1-479); conditions: protein: recombinant; tags: N-terminal GST; dsDNA, one strand shown
T4 sequence: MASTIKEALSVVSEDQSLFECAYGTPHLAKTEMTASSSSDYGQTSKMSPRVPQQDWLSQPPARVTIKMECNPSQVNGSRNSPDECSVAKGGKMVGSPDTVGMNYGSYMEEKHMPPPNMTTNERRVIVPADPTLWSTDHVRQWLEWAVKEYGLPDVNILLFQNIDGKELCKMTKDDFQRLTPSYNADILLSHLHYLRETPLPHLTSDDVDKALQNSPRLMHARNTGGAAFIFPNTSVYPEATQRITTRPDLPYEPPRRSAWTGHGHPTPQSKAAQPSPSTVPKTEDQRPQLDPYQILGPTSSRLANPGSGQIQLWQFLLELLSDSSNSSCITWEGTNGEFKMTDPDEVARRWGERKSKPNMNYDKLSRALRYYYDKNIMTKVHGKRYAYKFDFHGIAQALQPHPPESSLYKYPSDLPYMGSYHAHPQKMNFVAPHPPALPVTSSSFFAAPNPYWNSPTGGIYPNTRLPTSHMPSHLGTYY
Procedure, shortened: as §1

ELF1 = ELF1 (Homo sapiens, UniProt P32519 1-619); conditions: protein: recombinant; tags: N-terminal GST; dsDNA, one strand shown
Chain of ELF1 (P32519 whole entry): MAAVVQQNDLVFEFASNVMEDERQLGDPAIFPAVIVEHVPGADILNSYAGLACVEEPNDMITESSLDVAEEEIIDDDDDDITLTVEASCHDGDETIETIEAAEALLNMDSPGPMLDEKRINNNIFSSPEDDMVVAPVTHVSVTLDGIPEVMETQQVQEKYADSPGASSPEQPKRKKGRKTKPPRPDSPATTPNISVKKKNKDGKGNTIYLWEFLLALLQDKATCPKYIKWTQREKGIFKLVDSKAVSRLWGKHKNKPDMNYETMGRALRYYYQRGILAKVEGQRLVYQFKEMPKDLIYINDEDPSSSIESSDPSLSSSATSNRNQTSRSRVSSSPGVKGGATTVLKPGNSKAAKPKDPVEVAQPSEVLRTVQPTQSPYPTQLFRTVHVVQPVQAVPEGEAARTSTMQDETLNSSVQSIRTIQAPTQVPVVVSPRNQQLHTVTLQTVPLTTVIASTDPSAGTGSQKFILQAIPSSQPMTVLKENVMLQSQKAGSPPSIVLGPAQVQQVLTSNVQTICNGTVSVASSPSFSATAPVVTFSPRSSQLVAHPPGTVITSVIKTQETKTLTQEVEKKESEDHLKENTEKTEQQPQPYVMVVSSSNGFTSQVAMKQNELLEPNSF
Procedure, shortened: as §1

EHF = molecular target: T5, EHF (Homo sapiens, UniProt Q9NZC4 1-300); conditions: protein: recombinant; tags: N-terminal GST; dsDNA, one strand shown
T5 sequence: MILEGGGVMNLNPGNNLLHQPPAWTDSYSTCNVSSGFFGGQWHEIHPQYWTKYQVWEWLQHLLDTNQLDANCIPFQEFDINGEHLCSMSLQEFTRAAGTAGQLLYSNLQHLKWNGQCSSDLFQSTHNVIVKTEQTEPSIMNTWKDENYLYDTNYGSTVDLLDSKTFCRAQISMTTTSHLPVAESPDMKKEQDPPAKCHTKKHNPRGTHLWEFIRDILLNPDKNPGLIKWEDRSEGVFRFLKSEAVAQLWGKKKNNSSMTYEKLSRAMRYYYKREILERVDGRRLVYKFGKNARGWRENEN
Procedure, shortened: as §1

SPI1 = SPI1 (Homo sapiens, UniProt P17947 1-270); conditions: protein: recombinant; tags: N-terminal GST; dsDNA, one strand shown
Procedure, shortened: as §1

SPIB = SPIB (Homo sapiens, UniProt Q01892 1-262); conditions: protein: recombinant; tags: N-terminal GST; dsDNA, one strand shown
Chain of SPIB (Q01892 whole entry): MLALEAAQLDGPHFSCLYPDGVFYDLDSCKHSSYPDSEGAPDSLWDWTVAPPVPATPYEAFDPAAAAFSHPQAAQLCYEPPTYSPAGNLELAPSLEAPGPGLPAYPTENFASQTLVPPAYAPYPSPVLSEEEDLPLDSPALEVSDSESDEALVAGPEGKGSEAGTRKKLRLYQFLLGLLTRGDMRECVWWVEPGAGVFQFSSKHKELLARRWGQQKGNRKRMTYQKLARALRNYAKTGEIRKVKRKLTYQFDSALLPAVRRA
Procedure, shortened: as §1

ELK3 = molecular target: T6, ELK3 (Homo sapiens, UniProt P41970 1-407); conditions: protein: recombinant; tags: N-terminal GST; dsDNA, one strand shown
T6 sequence: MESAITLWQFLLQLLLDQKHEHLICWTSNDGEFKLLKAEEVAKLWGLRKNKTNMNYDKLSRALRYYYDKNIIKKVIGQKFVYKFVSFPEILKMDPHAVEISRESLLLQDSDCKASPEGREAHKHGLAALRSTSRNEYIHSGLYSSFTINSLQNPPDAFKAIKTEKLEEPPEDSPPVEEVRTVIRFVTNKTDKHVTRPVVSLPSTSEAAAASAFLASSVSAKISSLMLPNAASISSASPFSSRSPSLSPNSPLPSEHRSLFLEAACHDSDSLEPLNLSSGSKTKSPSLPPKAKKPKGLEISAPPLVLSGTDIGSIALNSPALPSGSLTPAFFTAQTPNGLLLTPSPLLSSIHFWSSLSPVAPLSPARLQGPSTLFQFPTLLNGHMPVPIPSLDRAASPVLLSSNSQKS
Procedure, shortened: as §1

FEV = molecular target: T7, FEV (Homo sapiens, UniProt Q99581 1-238); conditions: protein: recombinant; tags: N-terminal GST; dsDNA, one strand shown
T7 sequence: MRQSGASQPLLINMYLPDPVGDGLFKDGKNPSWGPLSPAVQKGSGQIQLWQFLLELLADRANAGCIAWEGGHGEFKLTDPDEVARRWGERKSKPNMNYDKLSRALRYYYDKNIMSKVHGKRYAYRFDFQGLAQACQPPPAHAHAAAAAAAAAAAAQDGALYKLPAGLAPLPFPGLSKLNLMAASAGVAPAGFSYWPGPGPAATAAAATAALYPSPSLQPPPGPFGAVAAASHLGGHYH
Procedure, shortened: as §1

ETV5 = ETV5 (Homo sapiens, UniProt P41161 1-510); conditions: protein: recombinant; tags: N-terminal GST; dsDNA, one strand shown
Chain of ETV5 (P41161 whole entry): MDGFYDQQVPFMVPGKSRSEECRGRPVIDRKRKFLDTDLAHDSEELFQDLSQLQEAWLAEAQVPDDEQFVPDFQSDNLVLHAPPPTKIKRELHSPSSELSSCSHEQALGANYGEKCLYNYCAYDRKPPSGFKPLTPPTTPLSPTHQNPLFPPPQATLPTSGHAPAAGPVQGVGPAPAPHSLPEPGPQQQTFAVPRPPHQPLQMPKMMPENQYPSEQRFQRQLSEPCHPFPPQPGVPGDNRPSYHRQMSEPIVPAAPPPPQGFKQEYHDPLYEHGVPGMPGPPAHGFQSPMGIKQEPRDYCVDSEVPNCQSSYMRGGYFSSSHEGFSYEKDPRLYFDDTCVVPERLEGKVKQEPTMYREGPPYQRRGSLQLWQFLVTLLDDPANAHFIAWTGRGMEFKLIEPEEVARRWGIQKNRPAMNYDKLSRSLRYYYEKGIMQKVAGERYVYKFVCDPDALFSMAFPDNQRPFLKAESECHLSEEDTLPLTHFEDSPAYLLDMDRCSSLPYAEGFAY
Procedure, shortened: as §1

HSF1 = HSF1 (Homo sapiens, UniProt Q00613 1-529); conditions: protein: recombinant; tags: N-terminal GST; chain copies: 3; dsDNA, one strand shown
Chain of HSF1 (Q00613 whole entry): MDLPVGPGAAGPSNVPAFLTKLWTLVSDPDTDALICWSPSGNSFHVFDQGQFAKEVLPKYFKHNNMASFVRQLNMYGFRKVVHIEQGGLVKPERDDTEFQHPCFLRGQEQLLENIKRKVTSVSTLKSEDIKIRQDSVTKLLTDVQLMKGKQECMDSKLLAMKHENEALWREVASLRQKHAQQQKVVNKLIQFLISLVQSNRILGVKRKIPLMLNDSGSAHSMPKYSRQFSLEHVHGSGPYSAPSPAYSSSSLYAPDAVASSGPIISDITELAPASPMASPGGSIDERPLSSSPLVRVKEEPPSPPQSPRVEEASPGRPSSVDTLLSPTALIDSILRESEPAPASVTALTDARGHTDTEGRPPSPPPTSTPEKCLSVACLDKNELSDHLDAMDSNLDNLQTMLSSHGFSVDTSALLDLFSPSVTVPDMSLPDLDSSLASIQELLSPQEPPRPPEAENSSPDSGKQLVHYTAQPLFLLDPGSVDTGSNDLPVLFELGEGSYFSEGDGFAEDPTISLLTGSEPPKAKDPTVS
Procedure, shortened: as §1

ELF4 = ELF4 (Homo sapiens, UniProt Q99607 1-663); conditions: protein: recombinant; tags: N-terminal GST; dsDNA, one strand shown
Chain of ELF4 (Q99607 whole entry): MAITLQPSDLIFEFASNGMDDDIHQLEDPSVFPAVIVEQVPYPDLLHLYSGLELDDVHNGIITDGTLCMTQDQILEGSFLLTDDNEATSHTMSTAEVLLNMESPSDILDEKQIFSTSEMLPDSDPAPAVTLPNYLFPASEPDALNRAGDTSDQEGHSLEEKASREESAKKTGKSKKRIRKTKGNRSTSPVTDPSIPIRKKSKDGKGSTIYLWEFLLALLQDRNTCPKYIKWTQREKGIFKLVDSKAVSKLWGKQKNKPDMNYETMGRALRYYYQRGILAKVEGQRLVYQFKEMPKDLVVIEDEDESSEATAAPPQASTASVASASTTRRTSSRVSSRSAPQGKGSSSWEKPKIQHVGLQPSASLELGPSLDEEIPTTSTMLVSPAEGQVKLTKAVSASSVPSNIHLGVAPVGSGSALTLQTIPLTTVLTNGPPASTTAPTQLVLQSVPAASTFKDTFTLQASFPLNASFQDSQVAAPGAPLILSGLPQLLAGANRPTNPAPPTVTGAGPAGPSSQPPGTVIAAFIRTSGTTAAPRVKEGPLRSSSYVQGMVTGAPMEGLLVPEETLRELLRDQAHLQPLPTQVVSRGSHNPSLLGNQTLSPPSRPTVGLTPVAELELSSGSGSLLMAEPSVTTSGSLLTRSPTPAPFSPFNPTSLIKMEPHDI
Procedure, shortened: as §1

ELK4 = molecular target: T8, ELK4 (Homo sapiens, UniProt P28324-2 1-405); conditions: protein: recombinant; tags: N-terminal GST; dsDNA, one strand shown
T8 sequence: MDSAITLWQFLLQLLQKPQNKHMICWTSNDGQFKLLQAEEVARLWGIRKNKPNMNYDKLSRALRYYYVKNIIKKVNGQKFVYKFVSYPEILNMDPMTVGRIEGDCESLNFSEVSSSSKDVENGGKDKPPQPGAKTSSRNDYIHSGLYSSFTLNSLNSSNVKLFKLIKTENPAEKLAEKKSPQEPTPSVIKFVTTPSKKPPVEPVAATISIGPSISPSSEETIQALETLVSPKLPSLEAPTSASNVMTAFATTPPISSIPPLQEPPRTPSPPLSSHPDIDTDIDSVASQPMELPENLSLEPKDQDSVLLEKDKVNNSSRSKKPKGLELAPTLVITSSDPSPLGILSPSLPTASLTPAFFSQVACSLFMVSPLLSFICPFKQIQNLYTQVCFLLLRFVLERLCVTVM
Procedure, shortened: as §1

ETV2 = molecular target: T9, ETV2 (Homo sapiens, UniProt O00321 1-342); conditions: protein: recombinant; tags: N-terminal GST; dsDNA, one strand shown
T9 sequence: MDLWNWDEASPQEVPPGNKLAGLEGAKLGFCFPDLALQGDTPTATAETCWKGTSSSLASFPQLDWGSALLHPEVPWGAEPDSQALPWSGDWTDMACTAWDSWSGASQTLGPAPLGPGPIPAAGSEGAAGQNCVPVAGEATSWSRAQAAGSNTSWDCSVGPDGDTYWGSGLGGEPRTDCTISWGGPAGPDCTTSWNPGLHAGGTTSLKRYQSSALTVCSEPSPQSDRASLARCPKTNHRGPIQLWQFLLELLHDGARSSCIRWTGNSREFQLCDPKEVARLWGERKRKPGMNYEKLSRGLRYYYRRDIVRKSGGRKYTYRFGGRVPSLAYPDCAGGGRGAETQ
Procedure, shortened: as §1

ELF3 = molecular target: T10, ELF3 (Homo sapiens, UniProt P78545 1-371); conditions: protein: recombinant; tags: N-terminal GST; dsDNA, one strand shown
T10 sequence: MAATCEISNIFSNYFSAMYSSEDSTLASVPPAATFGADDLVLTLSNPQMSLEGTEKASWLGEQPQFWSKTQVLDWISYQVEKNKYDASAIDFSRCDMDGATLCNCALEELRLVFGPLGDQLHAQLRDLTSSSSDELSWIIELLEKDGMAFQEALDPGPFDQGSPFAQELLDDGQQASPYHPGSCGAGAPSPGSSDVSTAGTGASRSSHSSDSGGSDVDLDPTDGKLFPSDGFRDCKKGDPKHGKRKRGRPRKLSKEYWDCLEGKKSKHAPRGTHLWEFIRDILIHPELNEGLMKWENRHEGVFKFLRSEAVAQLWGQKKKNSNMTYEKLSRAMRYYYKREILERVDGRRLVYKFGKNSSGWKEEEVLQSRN
Procedure, shortened: as §1

CRX = CRX (Homo sapiens, UniProt O43186 1-299); conditions: protein: recombinant; tags: N-terminal GST; dsDNA, one strand shown
Chain of CRX (O43186 whole entry): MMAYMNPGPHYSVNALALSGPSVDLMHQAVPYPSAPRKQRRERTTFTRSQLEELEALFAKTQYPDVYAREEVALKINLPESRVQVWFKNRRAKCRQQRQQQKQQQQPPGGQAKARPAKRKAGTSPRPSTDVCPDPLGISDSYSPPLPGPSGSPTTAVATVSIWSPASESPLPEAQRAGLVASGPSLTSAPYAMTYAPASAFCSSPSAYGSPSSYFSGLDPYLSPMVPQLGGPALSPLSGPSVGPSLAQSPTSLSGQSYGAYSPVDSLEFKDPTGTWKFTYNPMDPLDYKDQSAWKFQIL
Procedure, shortened: as §1

ETV1 = ETV1 (Homo sapiens, UniProt P50549 1-477); conditions: protein: recombinant; tags: N-terminal GST; dsDNA, one strand shown
Chain of ETV1 (P50549 whole entry): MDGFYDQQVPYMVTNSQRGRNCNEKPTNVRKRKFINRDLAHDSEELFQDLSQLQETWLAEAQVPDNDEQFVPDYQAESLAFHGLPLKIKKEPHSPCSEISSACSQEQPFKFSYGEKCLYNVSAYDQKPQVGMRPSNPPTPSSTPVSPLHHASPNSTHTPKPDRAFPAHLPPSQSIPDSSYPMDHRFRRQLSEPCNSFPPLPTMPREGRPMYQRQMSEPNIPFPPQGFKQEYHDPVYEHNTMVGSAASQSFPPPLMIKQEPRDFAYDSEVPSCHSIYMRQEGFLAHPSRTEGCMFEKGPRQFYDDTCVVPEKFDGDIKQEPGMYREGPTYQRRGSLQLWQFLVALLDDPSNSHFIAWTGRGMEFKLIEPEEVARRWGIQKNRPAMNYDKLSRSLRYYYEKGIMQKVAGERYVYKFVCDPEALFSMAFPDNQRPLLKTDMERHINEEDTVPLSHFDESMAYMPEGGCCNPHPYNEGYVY
Procedure, shortened: as §1

| Sequence | binding signal (FLI1) | binding signal (ELK1) | binding signal (GABPA) | binding signal (ERG) | binding signal (ELF1) | binding signal (EHF) | binding signal (SPI1) | binding signal (SPIB) | binding signal (ELK3) | binding signal (FEV) | binding signal (ETV5) | binding signal (HSF1) | binding signal (ELF4) | binding signal (ELK4) | binding signal (ETV2) | binding signal (ELF3) | binding signal (CRX) | binding signal (ETV1) |
| --- | --- | --- | --- | --- | --- | --- | --- | --- | --- | --- | --- | --- | --- | --- | --- | --- | --- | --- |
| CTAGTA | 1.08 fold enrichment (6-mer frequency, TF over GST control) | 1.03 fold enrichment (6-mer frequency, TF over GST control) | 1.08 fold enrichment (6-mer frequency, TF over GST control) | 1.06 fold enrichment (6-mer frequency, TF over GST control) | 1.15 fold enrichment (6-mer frequency, TF over GST control) | 1.08 fold enrichment (6-mer frequency, TF over GST control) | 1.13 fold enrichment (6-mer frequency, TF over GST control) | 1.1 fold enrichment (6-mer frequency, TF over GST control) | 1.17 fold enrichment (6-mer frequency, TF over GST control) | 1.04 fold enrichment (6-mer frequency, TF over GST control) | 1.08 fold enrichment (6-mer frequency, TF over GST control) | 1.86 fold enrichment (6-mer frequency, TF over GST control) | 1.07 fold enrichment (6-mer frequency, TF over GST control) | 1.09 fold enrichment (6-mer frequency, TF over GST control) | 1.1 fold enrichment (6-mer frequency, TF over GST control) | 1.18 fold enrichment (6-mer frequency, TF over GST control) | 1.38 fold enrichment (6-mer frequency, TF over GST control) | 1.04 fold enrichment (6-mer frequency, TF over GST control) |
| AAGACT | 1.09 fold enrichment (6-mer frequency, TF over GST control) | 1.12 fold enrichment (6-mer frequency, TF over GST control) | 1.06 fold enrichment (6-mer frequency, TF over GST control) | 1.1 fold enrichment (6-mer frequency, TF over GST control) | 1.08 fold enrichment (6-mer frequency, TF over GST control) |  | 1.12 fold enrichment (6-mer frequency, TF over GST control) | 1.08 fold enrichment (6-mer frequency, TF over GST control) | 1.14 fold enrichment (6-mer frequency, TF over GST control) | 1.08 fold enrichment (6-mer frequency, TF over GST control) | 1.09 fold enrichment (6-mer frequency, TF over GST control) | 1.23 fold enrichment (6-mer frequency, TF over GST control) | 1.14 fold enrichment (6-mer frequency, TF over GST control) | 1.06 fold enrichment (6-mer frequency, TF over GST control) | 1.07 fold enrichment (6-mer frequency, TF over GST control) | 1.1 fold enrichment (6-mer frequency, TF over GST control) | 1.36 fold enrichment (6-mer frequency, TF over GST control) | 1.02 fold enrichment (6-mer frequency, TF over GST control) |
